From PubChem BioAssay (Tox21)
Inconclusive results are not listed. Activity calls are given as the source filed them. Unless noted, calls follow the shape of the dose curve; as a rule, active = well fitted curve in the direction sought with a large enough effect in the repeat runs; inconclusive = weak or mixed curves; inactive = no such curve, though single readings can be large; an effect the other way counts as inactive or inconclusive.

Tests used:
[1] = qHTS assay to identify small molecule agonists of H2AX (AID 1224845; active = well fitted activation curve with a large enough effect in the signal ratio in the repeat runs, not every such curve was filed as active; the % refers to the signal ratio); details: CHO-K1 phospho-H2AX Ser139 HTRF, 3 h; series mostly up to 154 µM
Summary of the method: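 Phospho-H2AX Ser139 measured by HTRF (ex 320 nm; em 665 and 620 nm) after 24 hr antibody incubation. Compounds, 15 concentrations, 0.76% DMSO, were applied to CHO-K1 cells for 3hr at 37C before lysis.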

[2] = qHTS assay to identify small molecule agonists of the hypoxia (HIF-1) signaling pathway (AID 1224846; active = well fitted activation curve with a large enough effect in the signal ratio in the repeat runs, not every such curve was filed as active; the % refers to the signal ratio); details: HRE-bla ME-180 cells, beta-lactamase ratio, 17 h; series mostly up to 76.8 µM
Summary of the method: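 Measured by blue/green FRET after loading CCF4-AM: beta-lactamase expressed from a hypoxia response element in ME-180 cells. Test agents were delivered in DMSO and left 17 hrs; cells had been plated 5 hrs earlier in low-serum (0.5% dialyzed FBS) medium.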

[3] = qHTS RealTime-Glo MT Cell Viability Assay in HEK293 cells - 32 hour (AID 1224868); details: RealTime-Glo luminescence; series mostly up to 76.8 µM; also: nearly all actives have a fitted effect of over 50% in size; also: potency is read from the fitted curve at half-maximal effect
Summary of the method: (§1)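 Cells + reagent dispensed (600 cells/well, HEK293) → 5 h at 37 C/5% CO2 → 23 nL compound in DMSO pinned → 40 h at 37 C → luminescence read at 0, 8, 16, 24, 32, 40 h.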

[4] = A CellTox Green Cytotoxicity Assay to monitor cytotoxicity in HEK293 cells - 0 hour (AID 1224869); details: CellTox Green fluorescence; series mostly up to 76.8 µM; also: nearly all actives have a fitted effect of over 50% in size
Summary of the method: (§2)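 Each value comes from one timepoint of a single continuous run in which HEK293 cells with CellTox Green were exposed to compound for up to 40 h at 37 C, dye fluorescence rising with cell death.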

[5] = qHTS RealTime-Glo MT Cell Viability Assay in HepG2 cells - 40 hour (AID 1224870); details: RealTime-Glo luminescence; series mostly up to 76.8 µM; also: nearly all actives have a fitted effect of over 50% in size; also: potency is read from the fitted curve at half-maximal effect
Summary of the method: (§3)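 Real-time viability: cells seeded at 600 per well together with NanoLuc and cell-permeant prosubstrate, compounds added after 5 h incubation. Luminescence tracked at 0, 8, 16, 24, 32 and 40 h of exposure.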

[6] = A CellTox Green Cytotoxicity Assay to monitor cytotoxicity in HEK293 cells - 40 hour (AID 1224871); details: CellTox Green fluorescence; series mostly up to 76.8 µM; also: nearly all actives have a fitted effect of over 45% in size; also: potency is read from the fitted curve at half-maximal effect
Summary of the method: as §2

[7] = qHTS RealTime-Glo MT Cell Viability Assay in HEK293 cells - 16 hour (AID 1224872); details: RealTime-Glo luminescence; series mostly up to 76.8 µM; also: top concentration of the series differs between compounds; nearly all actives have a fitted effect of over 50% in size
Summary of the method: as §1

[8] = qHTS RealTime-Glo MT Cell Viability Assay in HepG2 cells - 8 hour (AID 1224873); details: RealTime-Glo luminescence; series mostly up to 76.8 µM; also: nearly all actives have a fitted effect of over 55% in size; also: potency is read from the fitted curve at half-maximal effect
Summary of the method: as §3

[9] = qHTS RealTime-Glo MT Cell Viability Assay in HEK293 cells - 40 hour (AID 1224874); details: RealTime-Glo luminescence; max response: stronger effect = lower value; also: nearly all actives have a fitted effect of over 50% in size; also: potency is read from the fitted curve at half-maximal effect
Summary of the method: (§4)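 qHTS format; HEK293 cells with NanoLuc/prosubstrate reagent, 37 C/5% CO2 for 5 h pre-dosing; compounds 23 nL in DMSO; luminescence at each time point reflects viable cells.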

[10] = A CellTox Green Cytotoxicity Assay to monitor cytotoxicity in HEK293 cells - 24 hour (AID 1224875); details: CellTox Green fluorescence; series mostly up to 76.8 µM; also: nearly all actives have a fitted effect of over 45% in size
Summary of the method: as §2

[11] = A CellTox Green Cytotoxicity Assay to monitor cytotoxicity in HepG2 cells - 16 hour (AID 1224876); details: CellTox Green fluorescence; series mostly up to 76.8 µM; also: nearly all actives have a fitted effect of over 45% in size; also: potency is read from the fitted curve at half-maximal effect
Summary of the method: (§5)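 Continuous culture of HepG2 cells with a membrane-impermeant DNA dye; rising fluorescence marks dead cells. Compound exposure lasted up to 40 h at 37 C, with reads every 8 h from 0 h.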

[12] = qHTS RealTime-Glo MT Cell Viability Assay in HepG2 cells - 32 hour (AID 1224877); details: RealTime-Glo luminescence; series mostly up to 76.8 µM; also: nearly all actives have a fitted effect of over 55% in size; also: potency is read from the fitted curve at half-maximal effect
Summary of the method: (§6)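 Real-time, nonlytic viability: 600 HepG2 cells/well mixed with NanoLuc enzyme plus prosubstrate; 5 h settle, compound (DMSO) added by pintool; luminescence monitored over 40 h at 37 C.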

[13] = A CellTox Green Cytotoxicity Assay to monitor cytotoxicity in HepG2 cells - 24 hour (AID 1224878); details: CellTox Green fluorescence; series mostly up to 76.8 µM; also: nearly all actives have a fitted effect of over 45% in size; also: potency is read from the fitted curve at half-maximal effect
Summary of the method: as §5

[14] = A CellTox Green Cytotoxicity Assay to monitor cytotoxicity in HepG2 cells - 40 hour (AID 1224879); details: CellTox Green fluorescence; series mostly up to 76.8 µM; also: nearly all actives have a fitted effect of over 40% in size; also: potency is read from the fitted curve at half-maximal effect
Summary of the method: as §5

[15] = qHTS RealTime-Glo MT Cell Viability Assay in HEK293 cells - 0 hour (AID 1224880); details: RealTime-Glo luminescence; series mostly up to 76.8 µM
Summary of the method: as §4

[16] = A CellTox Green Cytotoxicity Assay to monitor cytotoxicity in HEK293 cells - 32 hour (AID 1224881); details: CellTox Green fluorescence; series mostly up to 76.8 µM; also: nearly all actives have a fitted effect of over 40% in size
Summary of the method: as §2

[17] = qHTS assay to identify small molecule agonists of H2AX - cell viability counter screen (AID 1224847; calls by dose curve;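 also: wild-type CHO-K1 cells; top concentration of the series differs between compounds; nearly all actives have a fitted effect of over 30% in size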); details: CHO-K1 viability, CellTiter-Glo luminescence, 3 h; series mostly up to 154 µM
Summary of the method: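 CHO-K1 cells plated overnight at 37C, then exposed 3 h at 37C to compounds at 15 concentrations (0.76% DMSO final). Viability by CellTiter-Glo luminescence after 30 min at room temperature.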

[18] = qHTS assay to identify small molecule antagonists of the estrogen related receptor (ERR) signaling pathway from Tox21 library (AID 1224848); details: ERR reporter cell line, luciferase antagonist mode, 18 h; series mostly up to 92.4 µM; also: nearly all actives have a fitted effect of over 50% in size; also: potency is read from the fitted curve at half-maximal effect
Summary of the method: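 Reading was by luminescence 30 min after ONE-Glo addition. Before that, ERR cells at 2,000 per well had rested 6 h at 37 C/5% CO2 and then received pin-tooled compounds in DMSO for 18 h at 37 C.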

[19] = qHTS assay to identify small molecule agonists of the estrogen related receptor (ERR) signaling pathway from Tox21 library (AID 1224849; calls by dose curve; also: nearly all actives have a fitted effect of over 15% in size); details: ERR reporter cell line, ONE-Glo luciferase, 18 h; at 92.4 µM (top of the series) unless noted
Summary of the method: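 We plated ERR reporter cells, waited 6 h, added compounds in DMSO by pin tool and incubated them 18 h at 37 C. ONE-Glo was then added and luminescence read after 30 min.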

[20] = qHTS RealTime-Glo MT Cell Viability Assay in HepG2 cells - 24 hour (AID 1224867); details: RealTime-Glo luminescence; series mostly up to 76.8 µM; also: nearly all actives have a fitted effect of over 50% in size; also: potency is read from the fitted curve at half-maximal effect
Summary of the method: as §6
% is scaled to controls: 0 for no effect and ±100 for the full control effect.

O=C(OCCc1ccccc1)c1ccccc1
inactive: Potency [1] | Potency [2] | Potency [3] | Potency [4] | Potency [5] | Potency [6] | Potency [7] | Potency [8] | max response [9] -19.4% | Potency [10] | Potency [11] | Potency [12] | Potency [13] | Potency [14] | Potency [15] | Potency [16]

OCc1cc(C(O)CNCCCCCCOCCCCc2ccccc2)ccc1O (stereo not drawn)
inactive: Potency [1] | Potency [17] | activity change, positive = activation [19] -29.9% [at 42.5 µM] | Potency [4] | Potency [8] | Potency [15]
active: Potency [18] 21.1 µM | Potency [3] 21.3 µM | Potency [9] 23.9 µM | Potency [11] 23.9 µM | Potency [13] 23.9 µM | Potency [14] 23.9 µM

O=C1CCCCCCCCCCCC(=O)OCCO1
inactive: Potency [1] | Potency [2] | Potency [18] | activity change, positive = activation [19] 1.67% | Potency [20] | Potency [3] | Potency [4] | Potency [5] | Potency [7] | Potency [8] | max response [9] -16% | Potency [10] | Potency [11] | Potency [12] | Potency [15]
active: Potency [6] 54.9 µM

CCCn1cnc2c1c(=O)n(CCCCC(C)=O)c(=O)n2C
inactive: Potency [1] | Potency [17] | Potency [18] | activity change, positive = activation [19] 0.154% [at 42.5 µM] | Potency [20] | Potency [3] | Potency [4] | Potency [5] | Potency [6] | Potency [7] | Potency [8] | max response [9] -0.107% | Potency [10] | Potency [11] | Potency [12] | Potency [13] | Potency [14] | Potency [15] | Potency [16]

CC(C)C[C@H]1C(=O)N2CCC[C@H]2[C@]2(O)O[C@](NC(=O)[C@@H]3C=C4c5cccc6[nH]c(Br)c(c56)C[C@H]4N(C)C3)(C(C)C)C(=O)N12
inactive: Potency [1] | Potency [17] | activity change, positive = activation [19] -64.1% [at 42.5 µM] | Potency [4] | Potency [6] | Potency [10] | Potency [11] | Potency [13] | Potency [15] | Potency [16]
active: Potency [18] 14.6 µM | Potency [20] 13.2 µM | Potency [5] 14.8 µM | Potency [8] 13.2 µM | Potency [12] 13.2 µM

COc1cc2nc(Cl)nc(N)c2cc1OC
inactive: Potency [1] | Potency [2] | Potency [17] | Potency [20] | Potency [4] | Potency [5] | Potency [6] | Potency [8] | Potency [10] | Potency [11] | Potency [12] | Potency [13] | Potency [15] | Potency [16]

CCCCCCCCO[C@@H]1O[C@H](CO)[C@@H](O)[C@H](O)[C@H]1O
inactive: Potency [1] | Potency [2] | Potency [17] | Potency [3] | Potency [4] | Potency [5] | Potency [6] | Potency [7] | Potency [8] | max response [9] 4.48% | Potency [10] | Potency [11] | Potency [12] | Potency [13] | Potency [15] | Potency [16]

CN(C)CCN(Cc1ccsc1)c1ccccn1
inactive: Potency [1] | Potency [2] | Potency [17] | Potency [3] | Potency [4] | Potency [5] | Potency [6] | Potency [7] | Potency [8] | max response [9] 1.6% | Potency [10] | Potency [11] | Potency [12] | Potency [13] | Potency [14] | Potency [15] | Potency [16]

CCCCCCCN
inactive: Potency [1] | Potency [2] | Potency [17] | Potency [3] | Potency [4] | Potency [5] | Potency [6] | Potency [7] | Potency [8] | max response [9] -2.68% | Potency [10] | Potency [11] | Potency [12] | Potency [13] | Potency [14] | Potency [15] | Potency [16]

CN(Cc1ccc(C(C)(C)C)cc1)Cc1cccc2ccccc12
inactive: Potency [1] | Potency [2] | Potency [20] | Potency [3] | Potency [4] | Potency [5] | Potency [7] | Potency [8] | max response [9] -22.5% | Potency [11] | Potency [12] | Potency [13] | Potency [14] | Potency [15]

CC1OC(=O)C(C)OC1=O (stereo not drawn)
inactive: Potency [1] | Potency [2] | Potency [17] | Potency [3] | Potency [4] | Potency [5] | Potency [6] | Potency [7] | Potency [8] | max response [9] -4.59% | Potency [10] | Potency [11] | Potency [12] | Potency [13] | Potency [14] | Potency [15] | Potency [16]
